Where “and” joins values, the source holds several entries; their conditions need not be identical. Equal entries are not always repeated. The campaign covered roughly 360,000 compounds. About 3,800 (1.1%) were called active.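 The calls were made as follows: active = compounds causing at least 50% loss of cell viability in the single-dose screen, relative to plate controls; inactive = the rest.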 This excerpt belongs to a sample that is enriched for actives.
Test: viability loss with TRAIL in NB7+C8 cells, primary screen, TRAIL sensitizer project, cell-based, ATPlite luminescence (AID 624354)
Conditions: at 10 µM, hits give high values

Q: For `CS(=O)(=O)N(Cc1ccc(Cl)cc1)c1ccc(C(=O)NCCSCc2ccco2)cc1`, which inhibition (viability loss, TRAIL sensitization) is on record?
A: Its inhibition (viability loss, TRAIL sensitization) is -4.92% (inactive).

Q: With `Cn1nc(-c2ccccc2)c(CSc2cccc(Cl)c2)c1Cl` as the compound, how does the inhibition (viability loss, TRAIL sensitization) read?
A: The inhibition (viability loss, TRAIL sensitization) was 6.33% (inactive).

Q: For `O=C(c1cc2ccccc2o1)N1CCN(c2cccc(C(F)(F)F)c2)CC1`, which inhibition (viability loss, TRAIL sensitization) is on record?
A: The inhibition (viability loss, TRAIL sensitization) was -2.4% (inactive).

Q: Which inhibition (viability loss, TRAIL sensitization) does the source give for `C[C@@H](Nc1nc(-c2ccccc2)nc2c1oc1ccccc12)C(=O)O` here?
A: Its inhibition (viability loss, TRAIL sensitization) is -9.15% (inactive).

Q: For `Cc1ccc(NC(=O)c2ccc(Oc3ncccn3)cc2)cc1`, which inhibition (viability loss, TRAIL sensitization) is on record?
A: Its inhibition (viability loss, TRAIL sensitization) is 1.61% (inactive).

Q: With `CCCCc1c(-c2ccc(Cl)cc2)ncn1CCc1ccccc1OC` as the compound, how does the inhibition (viability loss, TRAIL sensitization) read?
A: Its inhibition (viability loss, TRAIL sensitization) is 31.8% (inactive).

Q: With `C=CCn1cc(Cl)cc(C(=O)Nc2ccccc2)c1=O` as the compound, how does the inhibition (viability loss, TRAIL sensitization) read?
A: Its inhibition (viability loss, TRAIL sensitization) is 6.15% (inactive).

Q: Which inhibition (viability loss, TRAIL sensitization) does the source give for `Cn1c(-c2ccco2)nc2cc3ccccc3cc21` here?
A: The inhibition (viability loss, TRAIL sensitization) was 89.4% (active).

Q: For `O=C(NCCc1ccccn1)c1nc(Cn2cc([N+](=O)[O-])cn2)no1`, which inhibition (viability loss, TRAIL sensitization) is on record?
A: Its inhibition (viability loss, TRAIL sensitization) is 2.01% (inactive).

Q: Which inhibition (viability loss, TRAIL sensitization) does the source give for `O=C(Nc1ccn(Cc2ccccc2)n1)c1n[nH]c([N+](=O)[O-])c1Cl` here?
A: Its inhibition (viability loss, TRAIL sensitization) is 62.6% (active).

Q: For `COc1ccc(OC)c(/C=C/C(=O)c2ccc3c(c2)OCO3)c1`, which inhibition (viability loss, TRAIL sensitization) is on record?
A: The inhibition (viability loss, TRAIL sensitization) was 12.1% (inactive).

Q: Which inhibition (viability loss, TRAIL sensitization) does the source give for `C/C(=N\OC(=O)c1ccccc1)c1c(C)nc2cc(C)ccn12` here?
A: The inhibition (viability loss, TRAIL sensitization) was -6.57% (inactive).

Q: For `Cc1c(CNCCc2ccccc2)c(C(=O)O)c(C)n1-c1ccccc1`, which inhibition (viability loss, TRAIL sensitization) is on record?
A: Its inhibition (viability loss, TRAIL sensitization) is -25.6% (inactive).

Q: With `N/C(=N\OC(=O)c1ccc([N+](=O)[O-])cc1)c1ccccn1` as the compound, how does the inhibition (viability loss, TRAIL sensitization) read?
A: Its inhibition (viability loss, TRAIL sensitization) is 24.5% (inactive).

Q: Which inhibition (viability loss, TRAIL sensitization) does the source give for `COC(=O)c1cccc(C(=O)N2CCCC(Nc3ccc4c(c3)OCCO4)C2)c1` (stereo not given) here?
A: The inhibition (viability loss, TRAIL sensitization) was -3.93% (inactive).

Q: Which inhibition (viability loss, TRAIL sensitization) does the source give for `C=CC(COCc1ccccc1)N(CC(=O)OC)S(=O)(=O)c1cc(Br)ccc1OC` (stereo not given) here?
A: The inhibition (viability loss, TRAIL sensitization) was 2.56% (inactive).

Q: For `CCc1ccc2oc(-c3ccc(N)cc3)nc2c1`, which inhibition (viability loss, TRAIL sensitization) is on record?
A: The inhibition (viability loss, TRAIL sensitization) was 74.9% (active).

Q: With `COc1ccc(C(=O)Nc2ccccc2C(=O)N/N=C/c2ccc(O)c(OC)c2)cc1` as the compound, how does the inhibition (viability loss, TRAIL sensitization) read?
A: The inhibition (viability loss, TRAIL sensitization) was 95.8% (active).

Q: With `COc1ccc2occ(C(=O)c3ccc(N=C(C)N(C)C)cc3)c2c1` as the compound, how does the inhibition (viability loss, TRAIL sensitization) read?
A: The inhibition (viability loss, TRAIL sensitization) was 10.5% (inactive).

Q: For `COc1ccc(CCN2CNc3c(c(=O)n(C)c(=O)n3C)C2)cc1OC`, which inhibition (viability loss, TRAIL sensitization) is on record?
A: Its inhibition (viability loss, TRAIL sensitization) is 7.29% (inactive).

Q: With `CCC(C)C(NC(=O)C1CCC(=O)N1C(=O)OCc1ccccc1)C(=O)NC(C(=O)N1CCCC1C(N)=O)C(C)CC` (stereo not given) as the compound, how does the inhibition (viability loss, TRAIL sensitization) read?
A: Its inhibition (viability loss, TRAIL sensitization) is 1.84% (inactive).

Q: For `COC(=O)Cc1[nH]n(-c2nc3ccccc3s2)c(=O)c1C(C)=Nc1ccc(OC)cc1`, which inhibition (viability loss, TRAIL sensitization) is on record?
A: The inhibition (viability loss, TRAIL sensitization) was 61.1% (active).

Q: Which inhibition (viability loss, TRAIL sensitization) does the source give for `COCCNC(=O)CN(C(=O)CCC(=O)Nc1cc(C)on1)c1ccc(C)cc1C` here?
A: Its inhibition (viability loss, TRAIL sensitization) is 12.5% (inactive).

Q: For `CCC(CC)c1nnc(NS(=O)(=O)Cc2ccccc2)s1`, which inhibition (viability loss, TRAIL sensitization) is on record?
A: Its inhibition (viability loss, TRAIL sensitization) is -5.15% (inactive).

Q: Which inhibition (viability loss, TRAIL sensitization) does the source give for `COc1ccc(C(C(=O)NC2CCCCC2)N(C(=O)CCl)c2ccccc2Cl)cc1` (stereo not given) here?
A: The inhibition (viability loss, TRAIL sensitization) was 94.5% (active).

Q: Which inhibition (viability loss, TRAIL sensitization) does the source give for `Cn1nc(C(C)(C)C)c(NC(=O)c2sccc2Cl)c1C(C)(C)C` here?
A: The inhibition (viability loss, TRAIL sensitization) was 15.6% (inactive).

Q: With `Cc1occc1C(=O)N/N=C/c1ccc(-c2cccc([N+](=O)[O-])c2)o1` as the compound, how does the inhibition (viability loss, TRAIL sensitization) read?
A: Its inhibition (viability loss, TRAIL sensitization) is -8.06% (inactive).

Q: With `Cc1ccc(/C=C2\CCn3c2nc2cc(C(=O)O)ccc2c3=O)c(C)c1` as the compound, how does the inhibition (viability loss, TRAIL sensitization) read?
A: Its inhibition (viability loss, TRAIL sensitization) is 5.96% (inactive).

Q: With `O=C(CSc1ncnc2c1nnn2Cc1ccc(F)cc1)NC1CCCC1` as the compound, how does the inhibition (viability loss, TRAIL sensitization) read?
A: Its inhibition (viability loss, TRAIL sensitization) is -9.39% (inactive).

Q: For `O=C(CCl)Nc1ccc(Sc2ccc(NC(=O)CCl)cc2)cc1`, which inhibition (viability loss, TRAIL sensitization) is on record?
A: Its inhibition (viability loss, TRAIL sensitization) is 51.1% (active).

Q: For `O=c1ccn([C@@H]2O[C@H](CNS(=O)(=O)c3cc4ccccc4s3)[C@@H](O)[C@H]2O)c(=O)[nH]1`, which inhibition (viability loss, TRAIL sensitization) is on record?
A: Its inhibition (viability loss, TRAIL sensitization) is 5.61% (inactive).

Q: Which inhibition (viability loss, TRAIL sensitization) does the source give for `O=C(NC(Cc1ccc(O)cc1)C(=O)O)/C(=C/c1ccccc1)NC(=O)c1ccccc1` (stereo not given) here?
A: Its inhibition (viability loss, TRAIL sensitization) is -22.8% (inactive).

Q: With `O=C(C(=O)N1CCC(c2ccccc2)CC1)c1ccccc1` as the compound, how does the inhibition (viability loss, TRAIL sensitization) read?
A: Its inhibition (viability loss, TRAIL sensitization) is -9.02% (inactive).

Q: Which inhibition (viability loss, TRAIL sensitization) does the source give for `Brc1ccc(-c2csc(N/N=C/c3cccnc3)n2)cc1` here?
A: The inhibition (viability loss, TRAIL sensitization) was 2.52% (inactive).

Q: Which inhibition (viability loss, TRAIL sensitization) does the source give for `CC(C)CCNC(=O)c1ccc2c(Cl)c3c(nc2c1)CCC3` here?
A: Its inhibition (viability loss, TRAIL sensitization) is 63.8% (active).

Q: Which inhibition (viability loss, TRAIL sensitization) does the source give for `CC(=O)CSc1nnc(CSc2ncccn2)n1C1CCCCC1` here?
A: The inhibition (viability loss, TRAIL sensitization) was -3.63% (inactive).

Q: Which inhibition (viability loss, TRAIL sensitization) does the source give for `CCCCCc1c(-c2ccc(OC)c(OC)c2)ncn1CCc1ccccc1OC` here?
A: Its inhibition (viability loss, TRAIL sensitization) is 51.2% (active).

Q: For `N=c1c2c3c(sc2nc2n1CCCCC2)CCCC3`, which inhibition (viability loss, TRAIL sensitization) is on record?
A: Its inhibition (viability loss, TRAIL sensitization) is 0.553% (inactive).

Q: Which inhibition (viability loss, TRAIL sensitization) does the source give for `Cn1c(NCc2cccnc2)nc2cc(-c3ccc(F)cc3)sc2c1=O` here?
A: Its inhibition (viability loss, TRAIL sensitization) is 12.2% (inactive).

Q: With `CC(=O)c1sc(N)nc1C` as the compound, how does the inhibition (viability loss, TRAIL sensitization) read?
A: The inhibition (viability loss, TRAIL sensitization) was -3.29% (inactive) and -3.98% (inactive).

Q: For `O=C(CSC(=S)N1CCCCC1)c1c(F)cccc1F`, which inhibition (viability loss, TRAIL sensitization) is on record?
A: Its inhibition (viability loss, TRAIL sensitization) is 3.44% (inactive).

Q: For `COc1ccc(CN2CC(C(=O)NCCc3ccc(Cl)cc3)CC2=O)cc1` (stereo not given), which inhibition (viability loss, TRAIL sensitization) is on record?
A: Its inhibition (viability loss, TRAIL sensitization) is 10.4% (inactive).

Q: For `CN(C(=O)Nc1ccc(Cl)cc1)n1cnc2ccccc2c1=O`, which inhibition (viability loss, TRAIL sensitization) is on record?
A: The inhibition (viability loss, TRAIL sensitization) was 7.39% (inactive).

Q: With `Cc1ccc(C(=O)NC(C)C(c2cccs2)N2CCOCC2)cc1C` (stereo not given) as the compound, how does the inhibition (viability loss, TRAIL sensitization) read?
A: Its inhibition (viability loss, TRAIL sensitization) is -23.4% (inactive).

Q: With `Cc1ccc(-n2cc3ccc([N+](=O)[O-])cc3n2)cc1` as the compound, how does the inhibition (viability loss, TRAIL sensitization) read?
A: The inhibition (viability loss, TRAIL sensitization) was 25.5% (inactive).
